Among the test systems are HCT-15 colon; HT29 colon; SNB-75 CNS; U251 CNS; PC-3 prostate; SK-MEL-5 melanoma; UACC-62 melanoma; LOX IMVI melanoma; SK-MEL-28 melanoma; SK-MEL-2 melanoma; EKVX NSCLC; SN12C renal; UO-31 renal; TK-10 renal; ACHN renal; CAKI-1 renal; A498 renal; CCRF-CEM leukemia; MOLT-4 leukemia; SNB-19 CNS.
What all share (experiment): NCI-60 one-dose screen, 48 h (100 = growth as untreated, 0 = no growth, -100 = all killed)
Common to all, as to details: 10 µM unless noted

Growth data for eight compounds are collected here from PubChem BioAssay (NCI).

Structures are written as SMILES. This is part of a sample that, as a whole, favours compounds with a hit. Of some 83,000 tested, about 20% had one in any assay.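 Cells were grown in 96-well plates and exposed to the test compound at a single concentration for 48 hours; results are reported as percent growth, with values below 10 considered active.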 A number with no mark means an inactive call. Activity calls are given as the source filed them.

For the compound `CC(C)=CCC[C@](C)(O)[C@H]1CC[C@]2(C)[C@@H]1CC[C@@H]1[C@@]3(C)Cc4nccnc4C(C)(C)[C@@H]3CC[C@]12C`, the growth with HCT-15 colon was 70.4%; in the assay on HT29 colon, 42%; in the assay with SNB-75 CNS, 91.6%; in the assay with U251 CNS it was 78.2%; in the assay with PC-3 prostate it was 44.6%; with SK-MEL-5 melanoma, 65.8%. Moreover, the growth in the assay with UACC-62 melanoma is 66.9%; with LOX IMVI melanoma it was 83.7%; with SK-MEL-28 melanoma, 95.6%; in the assay with SK-MEL-2 melanoma it was 82.7%; in the assay with EKVX NSCLC it was 70.6%; in the assay on SN12C renal, 72.3%. The growth in the assay on UO-31 renal was 79.9%; in the assay with TK-10 renal, 94.9%; in the assay on ACHN renal it was 85%; in the assay on CAKI-1 renal it was 70.2%; in the assay on A498 renal, 91.4%; in the assay on CCRF-CEM leukemia, 68.4%. In addition, the growth in the assay with MOLT-4 leukemia was 66.7%.
Consider `O=C(Cn1cc(CN2C(=O)c3ccccc3S2(=O)=O)nn1)Nc1nc2ccccc2s1`, for which the growth was 107% with HCT-15 colon; 97.9% with HT29 colon; 81.2% in the assay with SNB-75 CNS; 98.7% with U251 CNS; 93.2% in the assay with PC-3 prostate; 104% in the assay with SK-MEL-5 melanoma. Also, the growth was 97.5% in the assay with UACC-62 melanoma; 92.5% in the assay with LOX IMVI melanoma; 106% in the assay on SK-MEL-28 melanoma; 95.3% in the assay on SK-MEL-2 melanoma; 105% in the assay on EKVX NSCLC; 105% in the assay with SN12C renal. Moreover, the growth is 69.1% in the assay on UO-31 renal; 97.5% with TK-10 renal; 90.5% in the assay with ACHN renal; 89.6% in the assay with CAKI-1 renal; 108% in the assay on A498 renal; 113% with CCRF-CEM leukemia. Besides, in the assay with MOLT-4 leukemia, the growth was 115%.
For the compound `CCCCCCCCCCCCCCCCCCOc1ccccc1CC(=O)OCC[N+]1(C)CCCC1`, the growth was 68.1% with HCT-15 colon; 12.4% in the assay on HT29 colon; 7.26% (active) in the assay with SNB-75 CNS; 7.62% (active) in the assay with U251 CNS; 21.8% in the assay with PC-3 prostate; 1.15% (active) in the assay on SK-MEL-5 melanoma. In addition, the growth in the assay with UACC-62 melanoma was 23.3%; in the assay on LOX IMVI melanoma, -94.4% (active); in the assay on SK-MEL-28 melanoma, 49.7%; in the assay with SK-MEL-2 melanoma, 65.6%; with EKVX NSCLC, 53.8%; in the assay on SN12C renal it was 12.7%. For the same compound, the growth is 62.8% with UO-31 renal; 45.2% in the assay with TK-10 renal; 78.9% in the assay on ACHN renal; 30.9% in the assay on CAKI-1 renal; 60.7% with A498 renal; 19.8% with CCRF-CEM leukemia. Besides, the growth in the assay with MOLT-4 leukemia was 18.1%.
In the case of `N#Cc1cccc(-c2c(-c3ccc4ccccc4c3)oc3ccccc3c2=O)c1`, the growth is 33.9% in the assay with HCT-15 colon; 10.9% with HT29 colon; 51.1% in the assay on SNB-75 CNS; 45.6% in the assay with U251 CNS; 34.1% in the assay with PC-3 prostate; 31% in the assay with SK-MEL-5 melanoma. The growth with UACC-62 melanoma was 33.9%; with LOX IMVI melanoma, 50.7%; in the assay with SK-MEL-28 melanoma, 58%; in the assay on SK-MEL-2 melanoma, 59.1%; with EKVX NSCLC, 52.7%; in the assay on SN12C renal it was 68.3%. The growth was 51.4% with UO-31 renal; 73.1% with TK-10 renal; 55.9% in the assay with ACHN renal; 45.5% in the assay with CAKI-1 renal; 43.4% in the assay with A498 renal; 27.6% in the assay on CCRF-CEM leukemia. In addition, the growth with MOLT-4 leukemia is 31%.
Turning to `COc1ccc(C(=O)C2C(c3ccc(OC)cc3)CN(C)C23C(=O)Nc2ccccc23)cc1` (stereo not given), the growth in the assay with HCT-15 colon is 86.9%; in the assay with HT29 colon, 84.3%; with SNB-75 CNS it was 76.7%; in the assay with SNB-19 CNS it was 86%; in the assay on U251 CNS, 92.9%; with PC-3 prostate, 75.3%. The growth was 99.1% in the assay with SK-MEL-5 melanoma; 66.3% with UACC-62 melanoma; 93% in the assay with LOX IMVI melanoma; 105% in the assay on SK-MEL-28 melanoma; 96.9% in the assay with SK-MEL-2 melanoma; 91% in the assay on EKVX NSCLC. Also, the growth in the assay on SN12C renal is 92.1%; with TK-10 renal, 103%; in the assay on ACHN renal it was 95.5%; with CAKI-1 renal, 68.2%; in the assay with CCRF-CEM leukemia, 97.4%; with MOLT-4 leukemia, 88.1%.
Consider `CCCc1cc(NC)nc(S(=O)(=O)CC)n1`, for which the growth is 104% in the assay on HCT-15 colon; 107% with HT29 colon; 88.6% with SNB-75 CNS; 107% in the assay with U251 CNS; 109% in the assay on PC-3 prostate; 104% in the assay on SK-MEL-5 melanoma. The growth was 93.8% in the assay with UACC-62 melanoma; 103% with LOX IMVI melanoma; 106% in the assay on SK-MEL-28 melanoma; 115% in the assay with SK-MEL-2 melanoma; 104% in the assay on EKVX NSCLC; 99.1% with SN12C renal. For the same compound, the growth in the assay on TK-10 renal was 110%; in the assay on ACHN renal, 107%; in the assay on CAKI-1 renal, 98.1%; with A498 renal, 113%; in the assay on CCRF-CEM leukemia, 107%; in the assay with MOLT-4 leukemia, 107%.
`CN(C)CCNc1nc2c3cc(Cl)ccc3nn2c2ccccc12`: the growth is 41.2% in the assay with HCT-15 colon; 21.4% in the assay on HT29 colon; 83.5% with SNB-75 CNS; 49.5% with U251 CNS; 46.8% with PC-3 prostate; 56.1% in the assay on SK-MEL-5 melanoma. Also, the growth was 73.6% in the assay on UACC-62 melanoma; 25.9% in the assay with LOX IMVI melanoma; 96.3% in the assay with SK-MEL-28 melanoma; 95.2% in the assay on SK-MEL-2 melanoma; 49.8% with EKVX NSCLC; 40.9% with SN12C renal. Besides, the growth with UO-31 renal was 28.2%; in the assay with TK-10 renal, 97.8%; in the assay on ACHN renal, 22.7%; with CAKI-1 renal, 40.4%; with A498 renal it was -6.05% (active); in the assay on CCRF-CEM leukemia it was 47.1%. Besides, in the assay on MOLT-4 leukemia, the growth was 15.9%.
Consider `CC(C)(C)[Si](C)(C)O[C@H]1C(=O)C=CN2CC=C[C@@H]12`, for which the growth in the assay on HCT-15 colon is 104% [100 µM]; in the assay with HT29 colon, 106% [100 µM]; in the assay on SNB-75 CNS it was 91% [100 µM]; with U251 CNS, 98.5% [100 µM]; with PC-3 prostate, 91.9% [100 µM]; in the assay on SK-MEL-5 melanoma it was 106% [100 µM]. Further, the growth with UACC-62 melanoma was 85.3% [100 µM]; in the assay on LOX IMVI melanoma it was 102% [100 µM]; with SK-MEL-28 melanoma, 117% [100 µM]; in the assay on SK-MEL-2 melanoma, 112% [100 µM]; with EKVX NSCLC, 91.2% [100 µM]; with SN12C renal, 97.4% [100 µM]. For the same compound, the growth with UO-31 renal is 80.3% [100 µM]; in the assay with TK-10 renal, 108% [100 µM]; in the assay on ACHN renal, 101% [100 µM]; in the assay with CAKI-1 renal, 104% [100 µM]; with A498 renal, 97.9% [100 µM]; with CCRF-CEM leukemia it was 106% [100 µM]. In the assay with MOLT-4 leukemia, the growth was 118% [100 µM].
